In PubChem BioAssay (Tox21):
Records with an inconclusive call do not appear. The source made the active and inactive calls. The call rests on the fitted dose curve; in most records, active means well fitted cell-killing curve with a large enough effect in the repeat runs; inconclusive means weak or mixed curves, or effect the other way; inactive means flat fitted curve, though single readings scatter.

Assay: qHTS RealTime-Glo MT Cell Viability Assay in HEK293 cells - 16 hour (AID 1224872); further: top concentration of the series differs between compounds; nearly all actives have a fitted effect of over 50% in size
Details: RealTime-Glo luminescence; series mostly up to 76.8 µM; activity change, negative = cytotoxicity: at the top concentration
Text: National Center for Advancing Translational Sciences [NCATS]
NIH Chemical Genomics Center [NCGC]
U.S. Environmental Protection Agency [EPA]
National Institutes of Environmental Health Sciences [NIEHS]
National Toxicology Program [NTP]
U.S. Food and Drug Administration [FDA]
Measure of cell viability is critical in the cell-base assay. Analysis of cell viability is necessary for the characterization of cell responses to cytotoxic drugs and environmental stress. A RealTime-Glo MT Cell Viability Assay to monitor cell viability in real time of continues cell culture during 40 hours of compound treatment was used to screen Tox21 10K library compounds in Hek293 cells. The RealTime-Glo MT Cell Viability Assay is a nonlytic, homogeneous, bioluminescent method to measure cell viability in real time using a simple, plate-based method. The assay involves adding NanoLuc luciferase and a cell-permeant prosubstrate to cells in culture. Viable cells reduce the proprietary prosubstrate to generate a substrate for NanoLuc luciferase. This substrate diffuses from cells into the surrounding culture medium, where it is rapidly used by the NanoLuc Enzyme to produce a luminescent signal. The signal correlates with the number of viable cells, making the assay well suited for cytotoxicity studies.
Tox21 Assay Protocol Summary:
The mixture of Hek293 cell suspension and reagents were dispensed at 600cells/6 ul/well in 1536-well tissue culture treated black solid bottom plates using a Multidrop dispenser. After the assay plates were incubated at a 37 C/5% CO2 incubator for 5 hours, 23 nL of compounds dissolved in DMSO, positive and negative controls was transferred to the assay plate by a pintool work station. The plates were incubated at 37 C for 40 hours. The luminescence intensity were measured at 0h, 8h, 16h, 24h, 32h and 40h time points using ViewLux plate reader during compound treatment.
On the % scale 0 is the no-effect control and ±100 the full control effect.

| Structure (SMILES) | activity change, negative = cytotoxicity |
| --- | --- |
| CNCCC(Oc1ccccc1OC)c1ccccc1 (stereo not given) | -19.4% [at 35.3 µM] (inactive) |
| CCc1cc(Cl)c(OC)c(C(=O)NC[C@@H]2CCCN2CC)c1O | -8.31% [at 35.3 µM] (inactive) |
| CC(C)C1=CC2=CC[C@@H]3[C@](C)(CCC[C@@]3(C)C(=O)O)[C@H]2CC1 | 3.34% (inactive) |
| CCCC(CCC)(C(=O)OCC)C(=O)OCC | 4.91% [at 35.3 µM] (inactive) |
| CCCCNC(=S)NCCCC | -16% (inactive) |
| CCCCC(=O)O[C@]1(C(=O)CO)[C@H](C)C[C@H]2[C@@H]3CCC4=CC(=O)C=C[C@]4(C)[C@@]3(F)[C@@H](O)C[C@@]21C | 0.184% [at 35.3 µM] (inactive) |
| CC1(C)O[C@@H]2C[C@H]3[C@@H]4CCC5=CC(=O)CC[C@]5(C)[C@@]4(F)[C@@H](O)C[C@]3(C)[C@]2(C(=O)CCl)O1 | -26% [at 35.3 µM] (inactive) |
| O=C(O)[C@@H](O)[C@H](O)[C@H](O)[C@@H](O)C(=O)O | 6.17% [at 35.3 µM] (inactive) |
| CCN(O)CC | 9.47% (inactive) |
| Cc1c(N)cccc1N | 3.35% (inactive) |
| C=C(C)C(=O)OCCOP(=O)(O)O | 5.05% (inactive) |
| CC(C)(C)C1CCCCC1=O (stereo not given) | 10.1% (inactive) |
| CCCNC(C)(C)COC(=O)c1ccccc1 | 2.77% [at 35.3 µM] (inactive) |
| O=C1CCCc2ccccc21 | 14.7% (inactive) |
| CC(=O)O[C@H]1CC[C@@]2(C)C(=CC[C@@H]3[C@@H]2CC[C@]2(C)C(C(C)=O)=CC[C@@H]32)C1 | -22.6% [at 35.3 µM] (inactive) |
| CC/C=C\CCOC(=O)C(C)C | 0.511% (inactive) |
| Cn1cnc2c(F)c(Nc3ccc(Br)cc3Cl)c(C(=O)NOCCO)cc21 | 0.472% [at 35.3 µM] (inactive) |
| Cc1nc(N)nc(N)c1-c1ccc(Cl)c(Cl)c1 | -31.2% [at 35.3 µM] (inactive) |
| Cc1cc2c(s1)Nc1ccccc1N=C2N1CCN(C)CC1 | 0.313% [at 35.3 µM] (inactive) |
| Cc1onc(-c2ccccc2)c1C(=O)Cl | -1.1% [at 35.3 µM] (inactive) |

| Structure (SMILES) | activity change, negative = cytotoxicity |
| --- | --- |
| CC(C)(CO)[C@@H](O)C(=O)NCCC(=O)O | 11.2% (inactive) |
| FC(F)(F)C(F)(F)C(F)(F)C(F)(F)C(F)(F)C(F)(F)C(F)(F)C(F)(F)Br | 6.47% [at 35.3 µM] (inactive) |
| CCOC(=O)C(Br)c1ccccc1 (stereo not given) | 17.5% (inactive) |
| CCNCCO | 3.07% (inactive) |
| CCOc1ccccc1N | -27.7% (inactive) |
| O=c1[nH]c(=O)n([C@H]2C[C@H](O)[C@@H](CO)O2)cc1C(F)(F)F | 11.4% [at 35.3 µM] (inactive) |
| Oc1ccccc1C=NCc1ccccc1 | 2.36% [at 35.3 µM] (inactive) |
| CCC1(C)NC(=O)NC1=O (stereo not given) | 4.44% (inactive) |
| CC(C)C[C@H](NC(=O)OCC1c2ccccc2-c2ccccc21)C(=O)O | -20.1% (inactive) |
| CC(C)NC[C@@H](O)COc1cccc2ccccc12 | -21.9% [at 35.3 µM] (inactive) |
| CCN(CC)CCOc1ccc(Cc2ccccc2)cc1 | -20.7% [at 35.3 µM] (inactive) |
| CCC(=O)Nc1ccc(O)cc1 | 8.2% [at 35.3 µM] (inactive) |
| CCCNC(C)C(=O)Nc1c(C)csc1C(=O)OC (stereo not given) | -2.04% [at 35.3 µM] (inactive) |
| CC(C)CCCCCCc1ccc(OCCOCCO)cc1 | 2.82% (inactive) |
| COc1ccccc1N1CCN(CCCNc2cc(=O)n(C)c(=O)n2C)CC1 | -21.4% [at 35.3 µM] (inactive) |
| Oc1ccccc1F | 7.21% (inactive) |
| O=C(Cl)c1cccc([N+](=O)[O-])c1 | 4.71% (inactive) |
| CCN1CC(CCN2CCOCC2)C(c2ccccc2)(c2ccccc2)C1=O (stereo not given) | 19.6% [at 35.3 µM] (inactive) |
| O=C(O)[C@@H]1CSCN1 | 1.77% [at 35.3 µM] (inactive) |
| C[C@@H]1CN(c2c(F)c(N)c3c(=O)c(C(=O)O)cn(C4CC4)c3c2F)C[C@H](C)N1 | -1.59% [at 15.8 µM] (inactive) |
